These results are taken from the supplement of paper PMC10849652.

Of roughly 8,800 targets only a part is listed; those with a hit were picked by preference. About 0.5% of all pairs of compound and target were hits.

Chain of UniProt O60313 (O60313 whole entry, looked up): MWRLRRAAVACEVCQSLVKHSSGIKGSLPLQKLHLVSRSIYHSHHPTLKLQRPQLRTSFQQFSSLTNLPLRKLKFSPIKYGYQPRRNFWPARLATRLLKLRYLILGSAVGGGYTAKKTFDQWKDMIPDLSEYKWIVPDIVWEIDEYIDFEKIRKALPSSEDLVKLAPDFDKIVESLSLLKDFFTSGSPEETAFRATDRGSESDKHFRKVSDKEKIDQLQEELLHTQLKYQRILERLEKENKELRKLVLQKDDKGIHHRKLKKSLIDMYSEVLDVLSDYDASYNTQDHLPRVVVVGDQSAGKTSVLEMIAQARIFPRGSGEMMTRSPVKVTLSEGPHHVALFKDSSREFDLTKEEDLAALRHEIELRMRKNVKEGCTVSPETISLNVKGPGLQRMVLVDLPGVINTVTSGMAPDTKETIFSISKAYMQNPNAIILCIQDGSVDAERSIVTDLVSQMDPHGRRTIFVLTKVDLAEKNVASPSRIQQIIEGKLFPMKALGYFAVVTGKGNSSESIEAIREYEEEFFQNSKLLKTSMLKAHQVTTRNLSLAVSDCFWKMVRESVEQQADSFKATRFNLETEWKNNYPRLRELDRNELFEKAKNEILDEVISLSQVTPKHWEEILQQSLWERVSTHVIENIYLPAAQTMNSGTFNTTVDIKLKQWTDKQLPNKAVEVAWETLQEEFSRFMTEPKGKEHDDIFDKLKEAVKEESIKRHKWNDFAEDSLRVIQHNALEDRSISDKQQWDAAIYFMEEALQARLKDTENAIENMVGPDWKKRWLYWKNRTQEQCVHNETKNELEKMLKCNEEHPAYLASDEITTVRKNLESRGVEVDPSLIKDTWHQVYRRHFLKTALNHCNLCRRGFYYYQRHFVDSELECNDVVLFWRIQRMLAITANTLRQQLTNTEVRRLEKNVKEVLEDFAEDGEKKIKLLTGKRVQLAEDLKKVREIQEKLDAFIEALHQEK
Chain of UniProt Q9BZF3 (Q9BZF3 whole entry, looked up): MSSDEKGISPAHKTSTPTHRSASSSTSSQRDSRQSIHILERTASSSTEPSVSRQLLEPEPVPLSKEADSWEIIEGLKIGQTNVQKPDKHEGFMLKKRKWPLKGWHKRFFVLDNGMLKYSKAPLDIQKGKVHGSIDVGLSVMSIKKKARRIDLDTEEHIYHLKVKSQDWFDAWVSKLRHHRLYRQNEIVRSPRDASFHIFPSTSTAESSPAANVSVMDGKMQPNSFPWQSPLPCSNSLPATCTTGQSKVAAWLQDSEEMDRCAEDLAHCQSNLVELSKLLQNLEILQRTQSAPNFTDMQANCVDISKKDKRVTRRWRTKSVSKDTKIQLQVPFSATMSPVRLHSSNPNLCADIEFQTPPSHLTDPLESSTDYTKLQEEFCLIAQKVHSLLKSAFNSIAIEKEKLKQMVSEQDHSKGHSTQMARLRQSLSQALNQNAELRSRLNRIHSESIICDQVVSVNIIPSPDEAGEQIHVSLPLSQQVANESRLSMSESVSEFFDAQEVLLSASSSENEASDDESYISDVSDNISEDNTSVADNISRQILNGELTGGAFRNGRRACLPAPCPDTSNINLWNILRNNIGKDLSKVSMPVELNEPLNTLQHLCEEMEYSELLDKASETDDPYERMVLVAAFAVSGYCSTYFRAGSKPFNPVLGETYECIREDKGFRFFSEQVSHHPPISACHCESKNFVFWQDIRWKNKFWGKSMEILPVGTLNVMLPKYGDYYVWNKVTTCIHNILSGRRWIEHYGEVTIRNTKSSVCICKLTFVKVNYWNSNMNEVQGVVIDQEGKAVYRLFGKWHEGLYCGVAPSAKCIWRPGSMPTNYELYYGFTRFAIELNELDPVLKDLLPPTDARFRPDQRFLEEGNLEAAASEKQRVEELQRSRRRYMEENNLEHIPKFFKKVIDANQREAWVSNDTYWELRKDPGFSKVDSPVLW
Chain of UniProt O00221 (O00221 whole entry, looked up): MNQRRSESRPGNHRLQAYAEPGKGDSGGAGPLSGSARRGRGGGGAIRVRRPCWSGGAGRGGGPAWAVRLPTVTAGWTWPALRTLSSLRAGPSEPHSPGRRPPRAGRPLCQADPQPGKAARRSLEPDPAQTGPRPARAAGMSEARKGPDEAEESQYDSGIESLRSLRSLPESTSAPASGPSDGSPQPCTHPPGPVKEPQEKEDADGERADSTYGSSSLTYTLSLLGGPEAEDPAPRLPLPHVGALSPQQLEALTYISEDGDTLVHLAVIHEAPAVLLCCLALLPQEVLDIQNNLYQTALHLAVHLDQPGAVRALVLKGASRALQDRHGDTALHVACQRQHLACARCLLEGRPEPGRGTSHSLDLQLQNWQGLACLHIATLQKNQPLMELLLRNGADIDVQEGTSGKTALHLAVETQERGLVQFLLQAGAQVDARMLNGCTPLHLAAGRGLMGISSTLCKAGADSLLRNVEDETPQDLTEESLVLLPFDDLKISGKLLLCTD
Chain of UniProt Q9NZT2 (Q9NZT2 whole entry, looked up): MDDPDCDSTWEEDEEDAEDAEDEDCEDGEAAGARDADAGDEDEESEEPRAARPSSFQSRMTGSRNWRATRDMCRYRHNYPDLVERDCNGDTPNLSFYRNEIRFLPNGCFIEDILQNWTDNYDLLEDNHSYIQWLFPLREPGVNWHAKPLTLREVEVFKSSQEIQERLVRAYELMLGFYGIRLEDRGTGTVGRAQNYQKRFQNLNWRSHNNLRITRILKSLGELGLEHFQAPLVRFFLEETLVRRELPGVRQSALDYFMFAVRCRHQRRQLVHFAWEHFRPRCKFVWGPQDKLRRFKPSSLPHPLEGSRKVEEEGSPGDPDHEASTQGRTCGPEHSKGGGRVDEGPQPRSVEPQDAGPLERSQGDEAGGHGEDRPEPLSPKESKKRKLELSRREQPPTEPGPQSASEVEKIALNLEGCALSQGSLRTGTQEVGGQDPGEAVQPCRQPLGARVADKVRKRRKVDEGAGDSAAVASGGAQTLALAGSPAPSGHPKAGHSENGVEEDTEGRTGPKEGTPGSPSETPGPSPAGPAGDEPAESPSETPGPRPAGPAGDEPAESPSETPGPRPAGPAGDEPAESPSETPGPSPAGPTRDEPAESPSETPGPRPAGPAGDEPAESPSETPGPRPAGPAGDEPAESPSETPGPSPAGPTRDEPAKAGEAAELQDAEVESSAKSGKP
Chain of UniProt O00483 (O00483 whole entry, looked up): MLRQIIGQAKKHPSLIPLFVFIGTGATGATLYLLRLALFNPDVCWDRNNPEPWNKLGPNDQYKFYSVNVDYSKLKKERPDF
Chain of UniProt P49116 (P49116 whole entry, looked up): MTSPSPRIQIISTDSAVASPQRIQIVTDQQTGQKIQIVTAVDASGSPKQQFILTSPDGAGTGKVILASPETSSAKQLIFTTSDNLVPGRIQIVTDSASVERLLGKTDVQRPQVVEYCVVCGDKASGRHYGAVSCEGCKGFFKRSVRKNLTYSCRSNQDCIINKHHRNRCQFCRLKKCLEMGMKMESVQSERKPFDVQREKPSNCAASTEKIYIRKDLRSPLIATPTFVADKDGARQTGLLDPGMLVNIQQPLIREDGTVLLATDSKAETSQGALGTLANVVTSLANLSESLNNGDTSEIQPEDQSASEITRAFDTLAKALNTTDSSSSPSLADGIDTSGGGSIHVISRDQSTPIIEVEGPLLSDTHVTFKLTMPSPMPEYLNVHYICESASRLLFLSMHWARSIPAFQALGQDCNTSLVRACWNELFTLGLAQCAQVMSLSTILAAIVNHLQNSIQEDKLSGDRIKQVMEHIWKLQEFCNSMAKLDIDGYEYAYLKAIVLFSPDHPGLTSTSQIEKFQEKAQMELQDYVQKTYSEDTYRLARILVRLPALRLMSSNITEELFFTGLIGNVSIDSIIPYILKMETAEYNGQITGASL
Chain of UniProt P47900 (P47900 whole entry, looked up): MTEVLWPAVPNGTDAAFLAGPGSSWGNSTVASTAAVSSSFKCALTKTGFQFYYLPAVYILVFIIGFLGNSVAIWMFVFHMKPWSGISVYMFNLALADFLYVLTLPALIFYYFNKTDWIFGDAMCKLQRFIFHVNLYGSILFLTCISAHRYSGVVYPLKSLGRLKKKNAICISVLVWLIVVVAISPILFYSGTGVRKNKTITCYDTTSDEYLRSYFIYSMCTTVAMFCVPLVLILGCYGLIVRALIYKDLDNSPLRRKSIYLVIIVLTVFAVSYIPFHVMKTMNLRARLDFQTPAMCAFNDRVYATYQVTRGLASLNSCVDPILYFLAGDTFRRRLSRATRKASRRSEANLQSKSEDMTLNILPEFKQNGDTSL
Chain of UniProt O60829 (O60829 whole entry, looked up): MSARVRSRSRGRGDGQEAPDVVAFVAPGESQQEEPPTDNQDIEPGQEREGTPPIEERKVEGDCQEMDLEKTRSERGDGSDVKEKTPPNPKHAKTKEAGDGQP
Chain of UniProt Q8NE18 (Q8NE18 whole entry, looked up): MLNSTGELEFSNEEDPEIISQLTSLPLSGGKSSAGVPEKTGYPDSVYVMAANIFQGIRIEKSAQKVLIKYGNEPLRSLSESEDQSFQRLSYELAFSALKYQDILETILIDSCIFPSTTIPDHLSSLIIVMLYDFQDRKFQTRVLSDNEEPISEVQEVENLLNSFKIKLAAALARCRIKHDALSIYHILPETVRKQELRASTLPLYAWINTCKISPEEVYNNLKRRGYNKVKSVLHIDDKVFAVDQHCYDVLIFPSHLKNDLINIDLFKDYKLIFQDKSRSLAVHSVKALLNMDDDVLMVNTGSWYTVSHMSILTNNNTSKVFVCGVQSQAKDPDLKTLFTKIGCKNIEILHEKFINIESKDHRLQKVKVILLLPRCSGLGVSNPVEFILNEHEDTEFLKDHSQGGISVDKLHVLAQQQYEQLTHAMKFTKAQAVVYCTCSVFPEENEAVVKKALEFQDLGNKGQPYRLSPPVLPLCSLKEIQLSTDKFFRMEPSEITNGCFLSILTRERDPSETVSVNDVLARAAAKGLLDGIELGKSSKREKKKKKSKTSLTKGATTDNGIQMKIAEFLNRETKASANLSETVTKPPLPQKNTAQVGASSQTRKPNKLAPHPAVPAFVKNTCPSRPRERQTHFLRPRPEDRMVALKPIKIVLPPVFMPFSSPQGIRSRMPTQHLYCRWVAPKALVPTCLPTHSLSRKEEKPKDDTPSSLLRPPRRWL

Compound in the experiment: C1=CC=C(C=C1)[C@H](COC2=CC3=C(C=C2)NC(=O)N3)NC(=O)C4=CC=CN(C4=O)CC5=CC(=C(C=C5)F)F
Briefly: log2 fold change, soluble protein after heating vs DMSO (PISA); higher = thermal stabilisation; K562 lysate, 10 uM; active = over 0.2 and 3.5 SD of the protein, either way, in both replicates (recomputed). The method, boiled down: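 K562 pellets were dounce-homogenised in PBS pH 7.4 containing 1 mM MgCl2, and the crude extract, at 1 mg/mL protein, was exposed to 10 μM compound for 30 min. Aliquots were heated for 3 min across 48°C-58°C, pooled, brought to 0.5% NP-40 at 4°C and spun at 21,000xg for 90 min, with the supernatant taken as soluble protein. TMTpro 16plex LC-MS/MS with equalised channel sums quantified that protein. Values are log-two fold changes in thermal stability relative to solvent controls, taken from duplicates.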
As to MYO10 (UniProt Q9HD67), the log2 fold change was -0.122 (inactive).

MYCBP2 (UniProt O75592): the log2 fold change was -0.006 (inactive).

With OPA1 isoform 2 (UniProt O60313), the log2 fold change was -0.048 (inactive).

For NSA2 (UniProt O95478), the log2 fold change is 0.111 (inactive).

Take NR2C2 isoform 2 (UniProt P49116): the log2 fold change is -0.078 (inactive).

For NDUFA4 (UniProt O00483), the log2 fold change was -0.019 (inactive).

As for NSUN7 (UniProt Q8NE18), the log2 fold change is -0.144 (inactive).

On to PAGE4 (UniProt O60829), for which the log2 fold change was 0.024 (inactive).

As for NUP188 (UniProt Q5SRE5), the log2 fold change was -0.044 (inactive).

As to MYOM1 (UniProt P52179), the log2 fold change is -0.012 (inactive).

In the case of NR2F2 (UniProt P24468), the log2 fold change is -0.082 (inactive).

On to NRIP1 (UniProt P48552), for which the log2 fold change was 0.058 (inactive).

Consider OGFR (UniProt Q9NZT2), for which the log2 fold change is -0.016 (inactive).

Regarding NNT (UniProt Q13423), the log2 fold change is -0.005 (inactive).

Consider P2RY1 (UniProt P47900), for which the log2 fold change is -0.153 (inactive).

On to MTFP1 (UniProt Q9UDX5), for which the log2 fold change is 0.005 (inactive).

Turning to NFKBIE (UniProt O00221), the log2 fold change was -0.014 (inactive).

NPLOC4 (UniProt I3L3I1): the log2 fold change is -0.041 (inactive).

For the target OSBPL6 isoform 5 (UniProt Q9BZF3), the log2 fold change is 0.014 (inactive).

NDC1 (UniProt Q9BTX1): the log2 fold change is 0.001 (inactive).

As to MYLK (UniProt Q15746), the log2 fold change was -0.038 (inactive).

On to NDUFAF5 (UniProt Q5TEU4), for which the log2 fold change was 0.078 (inactive).

MSH2 (UniProt P43246): the log2 fold change was 0.018 (inactive).
